# A number with no mark means an inactive call. For some assays here: Results with a measured potency or affinity are listed apart. The source made the active and inactive calls. Unless noted, how the calls were made is not given here.
# Tests used:
# [1] = antimalarial activity against Dd2 strain (AID 2302;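 active means growth inhibition above 50% at the single 2 µM test dose, taken to imply half-maximal potency below 2 µM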;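 further: 0% = DMSO untreated growth and 100% = chloroquine plus artemisinin killed control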); details: P. falciparum Dd2 in RBCs, LDH growth readout, 72 h; at 2 µM; hits give high values
# [2] = HepG2 cytotoxicity, primary screen, cytotoxicity control for P. falciparum antimalarial project, cell-based, ATP luminescence (AID 2303;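 active means inhibition above 50%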;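 further: 0% = DMSO wells and 100% = digitonin-killed cells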); details: HepG2 viability, 24-48 h, at 10 µM, hits give high values
# [3] = target: L-lactate dehydrogenase (Plasmodium falciparum (isolate CDC / Honduras)) (UniProt Q27743); assay: PfLDH activity inhibition – cell lysate, 3D7 strain, counter-screen for P. falciparum growth inhibition project (AID 2304);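 further: 0% = vehicle and 100% = reference inhibitor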; details: P. falciparum 3D7 crude extract, LDH APAD/NBT absorbance; at 2 µM; hits give high values
# L-lactate dehydrogenase (Plasmodium falciparum (isolate CDC / Honduras)), sequence (Q27743 whole entry, looked up): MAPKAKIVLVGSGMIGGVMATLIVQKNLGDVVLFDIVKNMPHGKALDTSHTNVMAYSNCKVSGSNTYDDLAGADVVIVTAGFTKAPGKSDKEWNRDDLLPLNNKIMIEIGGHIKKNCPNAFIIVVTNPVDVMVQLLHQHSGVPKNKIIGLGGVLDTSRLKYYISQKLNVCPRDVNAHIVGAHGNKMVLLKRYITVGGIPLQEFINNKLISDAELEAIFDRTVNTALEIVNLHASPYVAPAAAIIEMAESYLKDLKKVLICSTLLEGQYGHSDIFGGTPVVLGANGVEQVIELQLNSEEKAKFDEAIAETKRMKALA
# [4] = inhibition of 3D7 malaria parasite growth – strain 3D7 (AID 2306);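 further: 0% = DMSO wells and 100% = chloroquine plus artemisinin control wells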; details: P. falciparum 3D7 erythrocytic growth, LDH absorbance, 72 h; at 2 µM; hits give high values
# [5] = target: Calcium-dependent protein kinase 1 (Plasmodium falciparum (isolate 3D7)) (UniProt P62344); assay: PfCDPK1 kinase inhibitors, biochemical, TCAMS library (AID 1159585; cut-off not given, nearly all actives have IC50 up to about 0.98 µM;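 further: inhibitors leave more ATP so luminescence rises with inhibition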); details: recombinant PfCDPK1, Kinase-Glo ATP depletion luminescence
# Calcium-dependent protein kinase 1 (Plasmodium falciparum (isolate 3D7)), sequence (P62344 whole entry, looked up): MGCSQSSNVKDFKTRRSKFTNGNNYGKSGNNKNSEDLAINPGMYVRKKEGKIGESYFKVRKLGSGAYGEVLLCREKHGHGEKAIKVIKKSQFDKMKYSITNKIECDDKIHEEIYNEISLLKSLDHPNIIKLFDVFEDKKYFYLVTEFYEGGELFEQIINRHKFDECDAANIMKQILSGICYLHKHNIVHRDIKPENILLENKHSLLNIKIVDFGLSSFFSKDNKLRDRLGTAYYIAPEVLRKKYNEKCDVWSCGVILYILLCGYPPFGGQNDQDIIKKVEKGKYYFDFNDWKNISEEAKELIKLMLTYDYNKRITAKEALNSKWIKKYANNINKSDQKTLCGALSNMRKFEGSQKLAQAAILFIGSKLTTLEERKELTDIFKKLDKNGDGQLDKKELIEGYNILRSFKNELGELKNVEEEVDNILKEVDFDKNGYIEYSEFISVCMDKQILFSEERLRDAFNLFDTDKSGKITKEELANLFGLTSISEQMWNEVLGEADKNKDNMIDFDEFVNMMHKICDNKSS
# [6] = target: Plasmodium falciparum protein kinase 6 (PK6, PF3D7_1337100) (UniProt Q8IDW1); assay: PfPK6 kinase inhibitors, biochemical, TCAMS library (AID 1159586); details: recombinant PfPK6, Kinase-Glo ATP depletion luminescence
# Plasmodium falciparum protein kinase 6 (PK6, PF3D7_1337100), sequence (Q8IDW1 1-305): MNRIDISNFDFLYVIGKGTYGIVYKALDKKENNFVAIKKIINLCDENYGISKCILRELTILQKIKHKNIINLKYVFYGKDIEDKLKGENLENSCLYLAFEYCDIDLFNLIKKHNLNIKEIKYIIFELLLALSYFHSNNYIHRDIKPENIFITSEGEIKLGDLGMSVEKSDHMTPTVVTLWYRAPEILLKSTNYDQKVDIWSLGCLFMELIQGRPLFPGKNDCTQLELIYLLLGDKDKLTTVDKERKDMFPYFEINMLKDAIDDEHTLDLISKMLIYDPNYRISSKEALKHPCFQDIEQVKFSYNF
# [7] = target: Protein kinase 7 (PK7), Plasmodium falciparum 3D7 (PF3D7_0213400) (UniProt Q7YTF7); assay: inhibition of Plasmodium PK7 catalytic activity – biochemical, TCAMS antimalarial set, Kinase-Glo luminescence (AID 1159587); details: recombinant PfPK7, Kinase-Glo ATP depletion luminescence
# Protein kinase 7 (PK7), Plasmodium falciparum 3D7 (PF3D7_0213400), sequence (Q7YTF7 1-343): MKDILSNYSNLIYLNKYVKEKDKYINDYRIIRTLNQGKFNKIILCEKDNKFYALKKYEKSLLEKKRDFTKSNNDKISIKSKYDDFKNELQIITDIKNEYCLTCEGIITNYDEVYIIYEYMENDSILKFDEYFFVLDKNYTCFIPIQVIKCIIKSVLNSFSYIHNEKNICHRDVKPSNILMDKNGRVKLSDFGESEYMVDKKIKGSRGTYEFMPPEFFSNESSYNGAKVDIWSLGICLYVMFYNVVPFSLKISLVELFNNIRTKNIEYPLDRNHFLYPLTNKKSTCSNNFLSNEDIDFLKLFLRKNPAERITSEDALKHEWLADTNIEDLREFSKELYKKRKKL
# [8] = target: Calcium-dependent protein kinase 4 (Plasmodium falciparum (isolate 3D7)) (UniProt Q8IBS5); assay: PfCDPK4 kinase inhibitors, biochemical, TCAMS library (AID 1159588; cut-off not given, nearly all actives have IC50 up to about 0.91 µM); details: recombinant PfCDPK4, Kinase-Glo ATP depletion luminescence
# Calcium-dependent protein kinase 4 (Plasmodium falciparum (isolate 3D7)), sequence (Q8IBS5 whole entry, looked up): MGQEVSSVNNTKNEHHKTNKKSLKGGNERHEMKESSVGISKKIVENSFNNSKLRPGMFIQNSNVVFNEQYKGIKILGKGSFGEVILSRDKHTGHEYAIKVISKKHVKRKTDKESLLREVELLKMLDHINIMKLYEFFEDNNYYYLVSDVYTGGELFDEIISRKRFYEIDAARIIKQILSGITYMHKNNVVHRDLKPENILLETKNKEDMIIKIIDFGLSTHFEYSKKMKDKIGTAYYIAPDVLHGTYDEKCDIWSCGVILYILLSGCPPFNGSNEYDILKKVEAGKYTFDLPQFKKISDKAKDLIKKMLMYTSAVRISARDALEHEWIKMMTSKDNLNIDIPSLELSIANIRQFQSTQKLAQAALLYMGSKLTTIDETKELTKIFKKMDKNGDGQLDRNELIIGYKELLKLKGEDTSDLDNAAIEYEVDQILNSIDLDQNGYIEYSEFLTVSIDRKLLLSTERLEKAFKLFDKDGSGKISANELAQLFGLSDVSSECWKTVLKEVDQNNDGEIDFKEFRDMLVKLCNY
SMILES,growth inhibition [1],inhibition [2],inhibition [3] [%],growth inhibition [4],outcome [5],outcome [6],outcome [7],outcome [8]
O=C(NCCN1CCCC1)c1ccc(-c2cccc(-c3nc4ccc(F)cc4[nH]3)c2)cc1,2%,29%,1,100% (active),inactive,inactive,inactive,inactive
CCCC[C@H](NC(=O)OC(C)(C)C)C(=O)Nc1ccc(Cc2ccc(NC(=O)[C@H](CCCC)NC(=O)OC(C)(C)C)cc2)cc1,71% (active),5%,3,95% (active),inactive,inactive,inactive,inactive
O=C(NCc1ccc(F)cc1)c1cc(Br)cc(N2CCN(c3ccncc3)CC2)c1,59% (active),36%,-2,80% (active),inactive,inactive,inactive,inactive
COc1cc(NC(=O)N2CCc3ccc(OCCN4CCCCC4)cc32)cc(C(F)(F)F)c1,93% (active),9%,6,101% (active),inactive,inactive,inactive,inactive
CC(C)(C)c1ccc(OC(=O)c2ccc(NC(=O)N[C@@H](Cc3ccc(O)cc3)C(=O)NC3CCN(Cc4ccc(O)cc4)C3)cc2)cc1 (stereo not given in full),67% (active),0%,-3,92% (active),inactive,inactive,inactive,inactive
O=C(NCC1CC1)C1Cc2c([nH]c3ccc(Br)cc23)C2(CCN(CCc3ccccc3)CC2)N1 (stereo not given),25%,14%,1,88% (active),inactive,inactive,inactive,inactive
O=C(Nc1ccc(N2CCN(Cc3cccc(F)c3)CC2)cc1)c1cccs1,92% (active),-5%,-1,95% (active),inactive,inactive,inactive,inactive
Cc1ccc(C(C)C)c(Oc2ccc3nc(N)nc(N)c3c2)c1,33%,61% (active),2,96% (active),inactive,inactive,inactive,inactive
O=c1[nH]c(NCCCNCc2cc3c(Cl)cc(Cl)cc3[nH]2)nc2ccsc12,11%,62% (active),0,96% (active),inactive,inactive,inactive,inactive
CC(C)N1CCN(C(=O)c2ccc(CN(C)CCCN3CCN(c4cccc(Cl)c4Cl)CC3)s2)CC1,35%,74% (active),3,94% (active),inactive,inactive,inactive,inactive
Fc1cccc(COc2ccc(Nc3ncnc4ccc(-c5nnc(C(F)(F)F)o5)cc34)cc2Cl)c1,77% (active),14%,5,101% (active),inactive,inactive,inactive,inactive
OC(CN1c2ccccc2Sc2ccccc21)CN(C1CCCCC1)C1CCCCC1 (stereo not given),96% (active),46%,-5,99% (active),inactive,inactive,inactive,inactive
CNCCCNCc1ccc(-c2ccc(F)c(Cl)c2)o1,12%,22%,0,100% (active),inactive,inactive,inactive,inactive
COc1cc2nc(N3CCN(C(=O)c4ccco4)CC3)nc(NCc3ccccc3)c2cc1OC,99% (active),16%,-5,101% (active),inactive,inactive,inactive,inactive
COc1ccc(N2CCN(CCCCNC(=O)c3ccc(NC(=O)c4ccc(Cl)cc4)cc3)CC2)c(OC)c1,22%,25%,6,97% (active),inactive,inactive,inactive,inactive
COc1ccccc1CNc1ncc(-c2ccsc2)c(-c2nccs2)n1,84% (active),14%,2,91% (active),inactive,inactive,inactive,inactive
COc1ccc(Nc2nc(NCc3cccnc3)cc(-c3ccc(OC)cc3)n2)cc1,16%,-2%,3,89% (active),inactive,inactive,inactive,inactive
Cc1cc(CN2C(=O)C(c3ccccc3)(c3ccccc3)N=C2N)c(C(F)(F)F)o1,84% (active),11%,4,97% (active),inactive,inactive,inactive,inactive
CC(C)CNCc1cccc(-c2cccc(CN(CCCN3CCN(C)CC3)C(=O)Nc3ccccc3)c2)c1,76% (active),25%,1,95% (active),inactive,inactive,inactive,inactive
CCc1cccc2c(C#N)cn(CC(=O)NCCc3ccccc3)c12,64% (active),1%,2,95% (active),inactive,inactive,inactive,inactive

SMILES,growth inhibition [1],inhibition [2],inhibition [3] [%],growth inhibition [4],outcome [5],outcome [6],outcome [7],outcome [8]
O=C(Nc1ccc(-c2nc3ccccc3[nH]2)cc1)c1cnc(Cl)c(Cl)c1,95% (active),11%,0,102% (active),inactive,inactive,inactive,inactive
COc1ccc(CNC(=O)NC2CCN(c3ccnc(Nc4ccc(OC)cc4)n3)C2)cc1 (stereo not given),80% (active),27%,1,87% (active),inactive,inactive,inactive,inactive
O=C(CSc1nccn1Cc1ccco1)Nc1cc(C(F)(F)F)ccc1Cl,66% (active),9%,-4,91% (active),inactive,inactive,inactive,inactive
CCCC(CNCc1cccc(OCC)c1)CNc1cc(=O)c2ccccc2[nH]1 (stereo not given),97% (active),-4%,4,101% (active),inactive,inactive,inactive,inactive
COc1ccc(CNCc2cccc(-c3cccc(-c4nc5ccccc5[nH]4)c3)c2)cc1,50% (active),24%,1,102% (active),inactive,inactive,inactive,inactive
Cc1ccccc1C(=O)Nc1cccc(-c2nc3ncccn3c2C)c1,94% (active),-5%,1,94% (active),inactive,inactive,inactive,inactive
Cc1cc(NCCC(=O)Nc2ccccc2)nc(NCCc2cccs2)n1,20%,26%,0,99% (active),inactive,inactive,inactive,inactive
CCOc1cc(C(=O)NC2CC(C)(C)N(C)C(C)(C)C2)ccc1-c1nc2cc(Cl)c(Cl)cc2[nH]1,49%,64% (active),4,101% (active),inactive,inactive,inactive,inactive
Cc1c(-c2cccc(C(C)(C)NCCCN3CCCCC3)c2)cnc(N)c1C,2%,5%,-1,95% (active),inactive,inactive,inactive,inactive
CC(C)NC(=O)c1cccc(-c2cccc(OCCN3CCSCC3c3ccccc3)c2)c1 (stereo not given),45%,24%,2,89% (active),inactive,inactive,inactive,inactive
OCC1CCN(Cc2ccc(-c3ccc(-c4nc5ccc(F)cc5[nH]4)cc3)cc2)CC1,95% (active),17%,-1,100% (active),inactive,inactive,inactive,inactive
O=C(Nc1ccc(C(F)(F)F)cc1)c1cccc(S(=O)(=O)NC2CCN(CC3CCCCC3)CC2)c1,12%,18%,-3,99% (active),inactive,inactive,inactive,inactive
FC(F)(F)c1cc(CNCCCNc2nc3ccncc3[nH]2)ccc1Cl,15%,11%,2,99% (active),inactive,inactive,inactive,inactive
O=C(NCc1cccc(F)c1)Nc1cccc(-c2ccc(-c3nc4ccc(C(F)(F)F)cc4[nH]3)cc2)c1,20%,50% (active),-4,98% (active),inactive,inactive,inactive,inactive
CC(C)NCc1ccc(-c2cccc(-c3nc4ccccc4[nH]3)c2)cc1,34%,21%,0,101% (active),inactive,inactive,inactive,inactive
COc1ccc(S(=O)(=O)NC2CCN(c3ccc(C(F)(F)F)cc3NC(=O)OCC(C)C)CC2)cc1,13%,19%,3,85% (active),inactive,inactive,inactive,inactive
CN(C(=O)/C=C/c1cc(C(F)(F)F)ccc1F)C1CCN(CCCCCNC(=O)/C=C/c2ccc(Cl)c(Cl)c2)C1 (stereo not given),1%,16%,-3,93% (active),inactive,inactive,inactive,inactive
COc1ccc(C(=O)N[C@@H](CC(C)C)C(=O)N[C@H](/C=N/NC(=O)c2ccccc2)CCc2ccccc2)cc1OCCN1CCOCC1,86% (active),2%,1,96% (active),inactive,inactive,inactive,inactive
COc1ccc2nccc([C@@H](O)CN3CCC(NC(=O)/C=C/c4cccc(C)c4)CC3)c2c1,28%,16%,-2,84% (active),inactive,inactive,inactive,inactive
O=C(NC1CCN(Cc2ccccc2)CC1)c1cccc(-c2cc3cc(Cl)c(Cl)cc3[nH]2)c1,86% (active),15%,-6,100% (active),inactive,inactive,inactive,inactive
